Assay outcomes (PubChem)
Dicer inh = inhibitors of Dicer pre-microRNA processing, primary screen, biochemical, cat-ELCCA, chemiluminescence; hit rate 6% among 47,000; Endoribonuclease Dicer (Homo sapiens), Q9UPY3; cat-ELCCA pre-miR-21 Dicer processing; active compounds read high; z-score at 25 µM; in the data active = z-score above about 3, passing the limit was not always enough;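 also: higher signal means more uncleaved substrate so more Dicer inhibition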
Target sequence (Q9UPY3 whole entry, looked up): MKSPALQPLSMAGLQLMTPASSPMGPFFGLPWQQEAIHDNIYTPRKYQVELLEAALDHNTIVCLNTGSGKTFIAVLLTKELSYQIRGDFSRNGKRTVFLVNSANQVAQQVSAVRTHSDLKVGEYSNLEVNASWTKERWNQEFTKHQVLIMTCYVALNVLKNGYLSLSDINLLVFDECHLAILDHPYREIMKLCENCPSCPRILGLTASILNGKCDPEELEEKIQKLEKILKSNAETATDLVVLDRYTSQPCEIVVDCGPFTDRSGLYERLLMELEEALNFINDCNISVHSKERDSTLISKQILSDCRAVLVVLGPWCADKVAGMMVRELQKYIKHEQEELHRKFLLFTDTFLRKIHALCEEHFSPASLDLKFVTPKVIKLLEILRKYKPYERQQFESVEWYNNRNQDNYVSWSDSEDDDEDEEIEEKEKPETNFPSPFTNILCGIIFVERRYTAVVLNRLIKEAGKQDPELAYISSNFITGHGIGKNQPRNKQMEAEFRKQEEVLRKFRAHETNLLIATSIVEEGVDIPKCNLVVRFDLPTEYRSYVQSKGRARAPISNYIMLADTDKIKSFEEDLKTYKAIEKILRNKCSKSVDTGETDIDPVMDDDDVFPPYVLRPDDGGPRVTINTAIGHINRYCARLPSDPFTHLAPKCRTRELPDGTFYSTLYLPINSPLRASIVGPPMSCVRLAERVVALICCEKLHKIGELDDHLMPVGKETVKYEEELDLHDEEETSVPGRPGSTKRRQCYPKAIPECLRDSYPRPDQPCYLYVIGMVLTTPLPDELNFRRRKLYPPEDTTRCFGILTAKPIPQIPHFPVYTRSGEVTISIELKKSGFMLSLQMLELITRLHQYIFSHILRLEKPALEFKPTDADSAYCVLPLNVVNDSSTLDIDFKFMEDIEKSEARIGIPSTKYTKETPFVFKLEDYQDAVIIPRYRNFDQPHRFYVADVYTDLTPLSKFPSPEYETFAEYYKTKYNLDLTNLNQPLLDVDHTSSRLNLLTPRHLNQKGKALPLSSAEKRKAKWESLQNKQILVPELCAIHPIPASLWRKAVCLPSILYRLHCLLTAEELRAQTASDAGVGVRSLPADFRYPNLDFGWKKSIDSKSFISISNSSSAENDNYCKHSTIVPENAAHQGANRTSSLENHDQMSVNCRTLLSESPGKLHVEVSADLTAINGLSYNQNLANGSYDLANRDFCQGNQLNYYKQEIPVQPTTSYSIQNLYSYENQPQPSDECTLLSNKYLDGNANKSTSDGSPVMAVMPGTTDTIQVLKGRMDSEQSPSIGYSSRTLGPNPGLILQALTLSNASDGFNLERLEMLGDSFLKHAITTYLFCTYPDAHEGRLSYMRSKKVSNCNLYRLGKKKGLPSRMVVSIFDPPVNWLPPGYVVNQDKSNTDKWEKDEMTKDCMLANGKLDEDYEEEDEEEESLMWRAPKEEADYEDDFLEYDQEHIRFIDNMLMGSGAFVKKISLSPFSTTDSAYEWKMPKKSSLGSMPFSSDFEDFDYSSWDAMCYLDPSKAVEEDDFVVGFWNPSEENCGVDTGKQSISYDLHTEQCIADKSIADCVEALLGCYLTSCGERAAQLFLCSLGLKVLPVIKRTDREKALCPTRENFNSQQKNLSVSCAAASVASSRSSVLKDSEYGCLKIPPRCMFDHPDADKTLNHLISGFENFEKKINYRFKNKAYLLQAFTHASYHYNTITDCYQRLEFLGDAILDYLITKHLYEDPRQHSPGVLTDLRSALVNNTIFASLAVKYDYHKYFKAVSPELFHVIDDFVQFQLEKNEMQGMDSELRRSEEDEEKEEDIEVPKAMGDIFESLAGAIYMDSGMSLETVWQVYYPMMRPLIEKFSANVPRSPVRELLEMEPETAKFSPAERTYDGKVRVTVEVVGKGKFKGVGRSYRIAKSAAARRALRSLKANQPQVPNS
A number is an active result. The entries come from a sample that favours hits as a whole.

O=C1C(=O)N(Cc2cccnc2)C(c2ccc(Cl)cc2)/C1=C(\O)c1ccc(F)cc1 (centres undefined) was read as Dicer inh inactive.
For CCOC(=O)/C(C#N)=C/Nc1ccccc1N the results were Dicer inh inactive.
`Oc1ccc(NCc2cccs2)cc1` gave Dicer inh inactive.
`CC1(C)CC(=O)C2=C(C1)Nc1ccccc1N(C(=O)C1CC1)C2c1ccco1` (centres undefined) gave Dicer inh inactive.
CCN1C(=O)C2(/C(=C(/O)c3ccc(F)cc3)C(=O)C(=O)N2CCCN2CCOCC2)c2ccccc21 (centres undefined) was read as Dicer inh inactive.
Screening N#C/C(=C(/O)c1ccco1)c1nc2ccccc2s1 returned Dicer inh inactive.
CC(C)(C)c1ccc2c(c1)CN(c1ccc(C(=O)O)cc1)CO2 was read as Dicer inh 3.9.
For Cc1cc(O)c(C(C)C)cc1NS(=O)(=O)c1ccccc1 the results were Dicer inh 4.2.
Screening Cc1cc2cc3c(C)cc(=O)oc3c(C)c2o1 returned Dicer inh inactive.
`COC(=O)/C=C(\Nc1ccc2oc(=O)c(NC(C)=O)cc2c1)C(=O)OC` gave Dicer inh inactive.
Screening O=C(NNc1c(Cl)cccc1Cl)c1c(F)cccc1Cl returned Dicer inh inactive.
For COc1ccc(C2CC(=O)C3=C(C2)Nc2ccccc2NC3c2ccccc2)cc1 (centres undefined) the results were Dicer inh 3.45.
`CCOC(=O)C1(C)C(Br)=C(Nc2ccc(Cl)cc2)C(=O)N1c1ccccc1` (centres undefined) gave Dicer inh inactive.
For C=CC[n+]1ccccc1/C=C1\Sc2ccccc2N1C the results were Dicer inh inactive.
`CSCCC1Oc2ccccc2C2CC(c3ccccc3O)=NN12` (centres undefined) gave Dicer inh inactive.
`COc1cccc2c1OC(c1ccc(F)cc1)N1N=C(c3ccccc3O)CC21` (centres undefined) gave Dicer inh 8.6.
Screening c1ccc(-c2ccc(C(c3ccccc3)n3ccnc3)cc2)cc1 (centres undefined) returned Dicer inh inactive.
Cn1ncc2c(NC3CCCCC3)ncnc21 was read as Dicer inh inactive.
`CC1=C(C(=O)OC2CCCC2)C(c2ccccc2)C2=C(CC(c3ccccc3)CC2=O)N1` (centres undefined) gave Dicer inh 3.1.
Screening CC1CN(C(=O)c2cnn(C)c2[N+](=O)[O-])CC(C)O1 (centres undefined) returned Dicer inh inactive.
Screening CCOC(=O)N/N=C/c1ccc(Cl)c(Cl)c1 returned Dicer inh inactive.
`COc1ccc(C2CC(=O)C3=C(C2)NC(C)=C(C(=O)OC2CCCC2)C3c2ccc(OC)cc2)cc1` (centres undefined) gave Dicer inh inactive.
`COc1ccc(N2C(=O)CC(c3ccccc3)C2=O)cc1` (centres undefined) gave Dicer inh 4.33.
CC(=O)OCC12COC(c3ccccc3OC(C)=O)C(C(C)=CC1C)C2C (centres undefined) was read as Dicer inh inactive.
For CC1CC(C)(C)N(C(=O)Nc2cccc(Cl)c2)c2ccccc21 (centres undefined) the results were Dicer inh 6.64.
Cc1cc(C)nc(S/C=C/C(=O)c2ccc(Br)cc2)n1 was read as Dicer inh inactive.
COc1ccc(NC(=O)OC(C)C)cc1 was read as Dicer inh 3.5.
For O=C1CSC(=Nc2c(Br)cc(F)cc2Br)N1Cc1cccs1 the results were Dicer inh inactive.
For C=CCN1C(=O)C(O)(CC(=O)c2ccc(C)cc2)c2ccccc21 (centres undefined) the results were Dicer inh inactive.
`COc1cc(/C=N/NC(=O)c2ccccc2N)cc(OC)c1OC` gave Dicer inh 3.33.
For COc1ccc(N2CCCCC2)c([N+](=O)[O-])c1 the results were Dicer inh inactive.
Screening COc1nc2c(c(-c3ccc(C(F)(F)F)cc3)c1C#N)CCc1ccccc1-2 returned Dicer inh inactive.
Screening COc1ccc(CN2CCN(Cc3ccc4c(c3)OCO4)CC2)cc1OCc1ccccc1 returned Dicer inh inactive.
For Cc1nnc(SCC(=O)Nc2nsc(-c3ccccc3C)n2)s1 the results were Dicer inh inactive.
`C(=C\c1nnnn1-c1ccccc1)/NCc1ccccc1` gave Dicer inh inactive.
For CCCCNC(=O)c1cc2cccc([N+](=O)[O-])c2[nH]1 the results were Dicer inh inactive.
CSC1=NC(C)(C)Cc2cc3c(cc21)OCCO3 was read as Dicer inh 3.3.
For CCCOc1ccccc1C1C(C(=O)OC(C)C)=C(C)NC2=C1C(=O)CC(C)(C)C2 (centres undefined) the results were Dicer inh inactive.
`Cn1ccnc1Sc1cnc(=S)[nH]c1-c1ccccc1` gave Dicer inh inactive.
For COc1ccc(C2/C(=C(/O)c3ccc(C)cc3)C(=O)C(=O)N2c2ccc(O)cc2)cc1 (centres undefined) the results were Dicer inh inactive.
O=C1C2C3c4ccccc4C(C(=O)O)(c4ccccc43)C2C(=O)N1c1ccc(F)cc1 (centres undefined) was read as Dicer inh inactive.
`CC(CC(=O)O/N=C(\N)c1ccc(C(F)(F)F)cc1)S(=O)(=O)c1ccc(Cl)cc1` (centres undefined) gave Dicer inh inactive.
COc1ccc(NS(=O)(=O)c2ccc(NS(=O)(=O)c3ccc(Cl)cc3)cc2)cc1 was read as Dicer inh inactive.
For COc1cccc2c1OC(c1ccncc1)N1N=C(c3cc(Cl)ccc3O)CC21 (centres undefined) the results were Dicer inh inactive.
For CCOC(=O)C(CC)Oc1ccc2c(c1)oc(=O)c1ccccc12 (centres undefined) the results were Dicer inh inactive.
For O=c1/c(=C/c2cccs2)sc2nc(-c3ccccc3)c(-c3ccccc3)n12 the results were Dicer inh inactive.
For C(=C\c1nc2ccccc2o1)/c1ccccc1 the results were Dicer inh inactive.
COc1ccccc1-c1nn2c(-c3ccccc3Cl)nnc2s1 was read as Dicer inh inactive.
For O=C1C2C(c3ccc(Cl)cc3)OC3(C(=O)c4ccccc4C3=O)C2C(=O)N1c1ccc(F)cc1F (centres undefined) the results were Dicer inh 6.12.
`CCOC(=O)CN(C)S(=O)(=O)c1ccsc1C(=O)OC` gave Dicer inh inactive.
Screening CCOC(=O)CN1C(=O)C(O)(CC(=O)c2ccc3c(c2)OCO3)c2ccccc21 (centres undefined) returned Dicer inh inactive.
Screening Cn1c(=O)c2c3nc4cc(Cl)cc(Cl)c4cc3c(=O)n(C)c2n(C)c1=O returned Dicer inh inactive.
Cc1ccc(-c2noc(CN(C)S(=O)(=O)c3ccc(C)cc3)n2)cc1 was read as Dicer inh inactive.
For Cc1ccc(-n2nnnc2/C=C/N(C)c2ccccc2)cc1 the results were Dicer inh inactive.
Screening CCOC(=O)N1CCN(C(=O)N2c3ccccc3Sc3ccccc32)CC1 returned Dicer inh 4.7.
Screening O=C(CSC1=NCCCCC1)c1ccc([N+](=O)[O-])cc1 returned Dicer inh inactive.
For CC(C)c1ccc(C2C(C(=O)c3cccs3)=C(O)C(=O)N2CCN(C)C)cc1 (centres undefined) the results were Dicer inh 4.7.
For O=C(Nc1cccnc1)c1cc2nc(-c3ccc(Cl)cc3)cc(C(F)(F)F)n2n1 the results were Dicer inh inactive.
CCCNC(=O)NNC(=O)C(C)n1nnc(N2CCOCC2)n1 (centres undefined) was read as Dicer inh inactive.
For COC(=O)c1c(C)nc(C)c(C(=O)OC)c1-c1csc(S(=O)(=O)Nc2ccc(F)c(Cl)c2)c1 the results were Dicer inh inactive.
For O=C(c1cn(CC(=O)N2CCCCC2)c2ccccc12)C1CC1 the results were Dicer inh inactive.
